This note sets out measurements from PubChem BioAssay (NCI).

Assay [1] can be described thus: NCI Yeast Anticancer Drug Screen. Data for the rad50 strain (AID 155).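 Also: 0% = growth of vehicle-only cultures of the same strain.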 The conditions noted are these: S. cerevisiae rad50 strain growth inhibition; at 50.0 µM; stronger effect = higher value. An outline of the steps:
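Yeast carrying a defined DNA repair defect were exposed to test compounds, and growth was compared with vehicle-treated controls to give percent inhibition.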

Assay [2] can be described thus: NCI Yeast Anticancer Drug Screen. Data for the mec2-1 strain (AID 157). The settings on record: S. cerevisiae mec2-1 strain, at 50.0 µM, stronger effect = higher value. An outline of the steps: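 Compounds were applied to mec2-1 yeast cells. Their growth was then compared with that of vehicle-treated cultures to give growth inhibition.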
Assay [3] can be described thus: NCI Yeast Anticancer Drug Screen. Data for the sgs1 mgt1 strain (AID 161).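 Also: 0% = growth of cultures given vehicle only.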 The conditions noted are these: S. cerevisiae sgs1 mgt1 strain, at 50.0 µM, stronger effect = higher value. The gist of the method:
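Percent growth inhibition was derived by comparing compound-exposed mutant yeast with vehicle-exposed cultures. The strain carries alterations in DNA damage repair.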

Assay [4] can be described thus: NCI Yeast Anticancer Drug Screen. Data for the cln2 rad14 strain (AID 165).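 Also: 0% = growth equal to vehicle treated cultures.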 The settings on record: S. cerevisiae cln2 rad14 strain, at 50.0 µM, stronger effect = higher value. The gist of the method:
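Strain: cln2 rad14 yeast, altered in cell cycle control and DNA damage repair. Read-out: growth inhibition vs vehicle.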

A short description of assay [5]: NCI Yeast Anticancer Drug Screen. Data for the bub3 strain (AID 167). The conditions noted are these: S. cerevisiae bub3 mutant strain, at 50.0 µM, stronger effect = higher value. The gist of the method:
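Compounds were applied to a genetically altered yeast strain carrying a cell-cycle control defect. Growth inhibition was scored against vehicle-treated controls.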

Assay [6] can be described thus: NCI Yeast Anticancer Drug Screen. Data for the mlh1 rad18 strain (AID 175). The settings on record: S. cerevisiae mlh1 rad18 strain growth inhibition; at 50.0 µM; stronger effect = higher value. The gist of the method:
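A repair-deficient yeast strain is exposed to test compound, and growth is scored relative to vehicle-treated controls.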

Structures are written as SMILES. About 79,000 compounds went through this panel and 15% of them were active in at least one assay; those are over-represented in the sample as a whole. Unmarked numbers belong to inactive results. Activity calls are given as the source filed them. Rule as the data show it: active = growth inhibition above about 70%; inactive = the rest.

In the case of `O=C(NC(=S)Nc1ccsc1)c1ccccc1`, the growth inhibition in assay [1] was 14.6%; in assay [2], 0.7%; in assay [3] it was 2.6%; in assay [4] it was 8.85%; in assay [5], -2.15%; in assay [6] it was -6.35%.

With `Oc1c(Cl)cc(N=Cc2ccc(N(CCCCl)CCCCl)cc2Cl)cc1Cl`, the growth inhibition in assay [1] is 84.6% (active); in assay [2], 41%; in assay [3] it was 93.7% (active); in assay [4], 75.2% (active); in assay [5] it was 54.7%; in assay [6], 84% (active).

Regarding `O=C(Nc1ccccc1)Sc1nc2ccccc2s1`, the growth inhibition in assay [1] was 24.5%; in assay [2], 17.8%; in assay [3] it was 45.5%; in assay [4], 13.7%; in assay [5], 53.9%; in assay [6], 27.6%.

Turning to `C/C(=C1/N=C(c2ccccc2)OC1=O)c1ccccc1`, the growth inhibition is 39.5% in assay [1]; 70% (active) in assay [2]; 65.4% in assay [3]; 75.7% (active) in assay [4]; 94.6% (active) in assay [5]; 80.5% (active) in assay [6].

Take `C#CC(OC(=O)c1cc([N+](=O)[O-])cc([N+](=O)[O-])c1)C1OC(C)(C)OC1C1COC(C)(C)O1` (stereo not given): the growth inhibition in assay [1] was 27%; in assay [2], 26.4%; in assay [3] it was 57.1%; in assay [4], -1%; in assay [5], 7.25%; in assay [6], 58.5%.

Turning to `CCOCCN1CCN(CCOCC)CC1`, the growth inhibition was -11.9% in assay [1]; -9.75% in assay [2]; -9.65% in assay [3]; -18.4% in assay [4]; 27.6% in assay [5]; 14% in assay [6].

`O=C1C2CCOC2N=C2CCCN12` (stereo not given): the growth inhibition in assay [1] was -1.85%; in assay [2], 5.55%; in assay [3], -3.55%; in assay [4] it was 1.65%; in assay [5], -5.3%; in assay [6] it was -11.1%.

Turning to `CC1=CC(O)CC(C)(C)C1/C=C/C(C)=C/C=C/C(C)=C/C=C/C=C(C)/C=C/C=C(C)/C=C/C1=C(C)CC(O)CC1(C)C` (stereo not given), the growth inhibition was 14.4% in assay [1]; -15.4% in assay [2]; 22.6% in assay [3]; 16.4% in assay [4]; -30.9% in assay [5]; -37.1% in assay [6].

On to `O=C(O)c1ccc(Cl)c(N=C/C=C/c2ccccc2)c1`, for which the growth inhibition in assay [1] is 1.85%; in assay [2] it was -37.5%; in assay [3], 6.6%; in assay [4] it was -15.3%; in assay [5], 3.45%; in assay [6] it was -6.9%.

In the case of `Cc1cc2c(c(S(=O)(=O)c3ccccc3[N+](=O)[O-])c1)NCCC2`, the growth inhibition in assay [1] was 2.95%; in assay [2], -36%; in assay [3], 3.3%; in assay [4], -23.4%; in assay [5], 14.8%; in assay [6], -15.8%.

For `CC(C)(C)OC(=O)N(CCCCN(CCCNC(=O)C(F)(F)F)C(=O)OC(C)(C)C)CCCNC(=O)C(F)(F)F`, the growth inhibition in assay [1] is -14.9%; in assay [2] it was 4.75%; in assay [3], -14.3%; in assay [4], 3.15%; in assay [5], 4.6%; in assay [6] it was -32%.

For the compound `COc1cccc2cc(C(=O)Nc3ccccc3)c(=N)oc12`, the growth inhibition was 2.75% in assay [1]; 12.7% in assay [2]; -31% in assay [3]; 9.3% in assay [4]; -37.9% in assay [5]; -43% in assay [6].

`CC(C)OP(=O)(OC(C)C)c1ccc2c(c1)OCCOCCOCCOCCO2`: the growth inhibition was -2.9% in assay [1]; -11.3% in assay [2]; 9.2% in assay [3]; 4.2% in assay [4]; -0.15% in assay [5]; 21.4% in assay [6].

For `CCC1(C)N=C(N)Nc2nc3ccccc3n21` (stereo not given), the growth inhibition was -9.95% in assay [1]; 0.35% in assay [2]; -7.65% in assay [3]; -28.6% in assay [4]; 0.4% in assay [5]; -18.2% in assay [6].

As for `COC(=O)CC1C=CC(OC)[C@@]2(C)C(=O)C=C(C)C(=O)[C@@H]12` (stereo not given in full), the growth inhibition was 4.85% in assay [1]; -1.95% in assay [2]; 18.6% in assay [3]; -16.6% in assay [4]; 3.8% in assay [5]; 3.15% in assay [6].

Consider `CCCCCCCCCCCCOC1OC(COC(C)=O)C(OC(C)=O)C(OC(C)=O)C1OC(C)=O` (stereo not given) (tested in a mixture with another compound), for which the growth inhibition in assay [1] was -7.9%; in assay [2], -15.4%; in assay [3] it was -15.6%; in assay [4], -22.2%; in assay [5], -2.45%; in assay [6], -14.4%.

On to `CCCCCCCCCCCc1cc(=O)n(-c2cc(Cl)ccc2Cl)n1C`, for which the growth inhibition is 99.1% (active) in assay [1]; 99.3% (active) in assay [2]; 99.5% (active) in assay [3]; 98.7% (active) in assay [4]; 99% (active) in assay [5]; 99.2% (active) in assay [6].

Take `CC(C)Oc1c(N(C)CCO)c2cc(Cl)ccc2oc1=O`: the growth inhibition is -6.1% in assay [1]; 12.4% in assay [2]; 3.45% in assay [3]; 19.6% in assay [4]; 5.75% in assay [5]; 3.05% in assay [6].

In the case of `Cc1nc(-n2nc(-c3ccccc3)cc2-c2ccccc2)sc1C(=O)CC(=O)C(=O)Nc1ccc(Cl)c(Cl)c1`, the growth inhibition in assay [1] was 6.15%; in assay [2], -5.55%; in assay [3] it was 24.6%; in assay [4], 13.8%; in assay [5], 48.5%; in assay [6], 24.8%.

`CCCCCCCCCCCC(=O)C1=C(O)C(O)CCC1=O` (stereo not given): the growth inhibition in assay [1] was -1.35%; in assay [2], -4.7%; in assay [3] it was -6.55%; in assay [4], -50%; in assay [5] it was -7.4%; in assay [6], -16.9%.
